Compounds with a hit are over-represented: about 3.6% of the library has one in this group of screens.
BoNT A protease = inhibitors of Botulinum neurotoxin A light chain protease; inhibition, % at 10 µM; 360,000 compounds, 0.17% hits; multiplex microsphere protease substrate cleavage, flow cytometry; in the data active = inhibition above about 30%; inconclusive = no clear call, values can overlap the other calls
MazEF act = activators of E. coli MazEF toxin-antitoxin RNase; P0AE70; FAM/BHQ RNA-DNA oligo cleavage fluorescence, 5 h; activation, % at 20 µM; 350,000 compounds, 0.32% hits; AID 504720; in the data active = activation above about 50%
Anthrax LF prot = blocks Bacillus anthracis lethal factor protease | P15917 | multiplex microsphere protease cleavage assay, LF | inhibition, % at 10 µM | 360,000 compounds, 0.12% hits | AID 588501; in the data active = inhibition above about 30%; inconclusive = no clear call, values can overlap the other calls
Target sequence (P15917 whole entry, looked up): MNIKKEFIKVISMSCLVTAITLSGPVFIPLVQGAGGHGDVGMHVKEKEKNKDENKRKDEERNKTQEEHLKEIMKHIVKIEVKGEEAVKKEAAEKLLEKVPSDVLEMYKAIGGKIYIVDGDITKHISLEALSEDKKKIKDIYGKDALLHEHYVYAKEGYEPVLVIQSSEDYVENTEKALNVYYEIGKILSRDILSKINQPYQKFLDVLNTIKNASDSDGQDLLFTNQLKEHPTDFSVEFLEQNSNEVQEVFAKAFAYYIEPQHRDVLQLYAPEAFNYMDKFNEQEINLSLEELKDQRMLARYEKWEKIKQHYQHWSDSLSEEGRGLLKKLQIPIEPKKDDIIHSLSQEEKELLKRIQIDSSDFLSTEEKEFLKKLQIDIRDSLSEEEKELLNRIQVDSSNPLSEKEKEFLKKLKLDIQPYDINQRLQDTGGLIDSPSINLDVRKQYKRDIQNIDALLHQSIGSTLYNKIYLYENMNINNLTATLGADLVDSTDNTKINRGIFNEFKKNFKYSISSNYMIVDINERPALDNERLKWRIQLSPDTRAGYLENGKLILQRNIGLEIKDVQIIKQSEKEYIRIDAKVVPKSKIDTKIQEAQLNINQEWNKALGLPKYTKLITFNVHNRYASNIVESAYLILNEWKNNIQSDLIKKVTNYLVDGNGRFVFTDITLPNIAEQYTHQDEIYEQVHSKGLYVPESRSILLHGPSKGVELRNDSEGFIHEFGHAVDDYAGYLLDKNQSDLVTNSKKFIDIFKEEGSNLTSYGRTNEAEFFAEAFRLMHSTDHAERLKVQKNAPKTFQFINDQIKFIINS
Autofluor counter = compound fluorescence in toxin protease inhibitor counterscreen; compound autofluorescence counterscreen, microsphere flow cytometry; active compounds read high; fluorescence intensity (no concentration beside the values); 360,000 compounds, 3.1% hits; in the data active = fluorescence intensity above about 16000; inconclusive = no clear call, values can overlap the other calls
BoNT F protease = inhibitors of Botulinum neurotoxin F light chain protease | 360,000 compounds, 0.22% hits | inhibition, % at 10 µM | Multiplex microsphere protease cleavage assay, flow cytometry; in the data active = inhibition above about 35%, passing the limit was not always enough; inconclusive = no clear call, values can overlap the other calls
BoNTA LC inh 1 = blocks botulinum neurotoxin A light chain protease; multiplex microsphere protease assay, flow cytometry; shares compounds with BoNT F protease; 720 compounds, 3% hits; inhibition, % at 10 µM; AID 602139; in the data active = inhibition above about 32%
BoNTF LC inh 1 = blocks botulinum neurotoxin F light chain protease | AID 602140 | inhibition, % at 10 µM | multiplex microsphere protease cleavage assay, flow cytometry | shares compounds with BoNT F protease | 720 tested, under 10 active
LF protease CP1 = inhibitors of Bacillus anthracis lethal factor protease. inhibition, % at 10 µM. shares compounds with BoNT F protease. 720 tested, under 10 active. multiplex microsphere protease cleavage assay, LF
Numbers stand for hits; i = inactive; ? = inconclusive; nt = not tested or not shown. Unless noted, the rule behind the calls is not given here.

SMILES	BoNT A protease	MazEF act	Anthrax LF prot	Autofluor counter	BoNT F protease	BoNTA LC inh 1	BoNTF LC inh 1	LF protease CP1
CCCCn1nnnc1C(c1cc2ccccc2o1)N1CCN(C(=O)OCC)CC1 (centres undefined)	i	nt	i	i	i	nt	nt	nt
COC(=O)CN(C#N)c1nc(N(C)C)nc(N(C)C)n1	i	i	i	i	i	nt	nt	nt
CCCCCCC(=O)NNC(=O)c1c(O)c2ccccc2n(CC)c1=O	i	i	i	i	i	nt	nt	nt
C=CCc1cccc2cc(C(=O)N3CCN(C(=O)c4ccccc4)CC3)c(=O)oc12	i	i	i	i	i	nt	nt	nt
CCOC(=O)[C@]12CCC=C1N(Cc1ccccc1)C(=O)[C@H](CC(=O)NCCCCc1ccccc1)C2	i	nt	i	i	i	nt	nt	nt
CC(C)(Oc1ccc(Cl)cc1)C(=O)NC1CC1	i	i	i	i	i	nt	nt	nt
O=C(Nc1ccccc1C(=O)Nc1nncs1)c1ccccc1	i	i	i	i	39.6	i	i	i
CC(=O)c1sc2nc(-c3cccs3)ccc2c1N	33.7	i	i	i	i	i	i	i
Nc1c(C(=O)Nc2nc3ccccc3s2)sc2nc(-c3cccs3)ccc12	50.3	i	i	i	i	i	i	i
O=C(c1cc([N+](=O)[O-])[nH]n1)N1CCSCC1	i	i	i	i	36	i	i	i
Cc1cccc(C)c1NC(=O)C1CC(=O)N(C(C)C)C1 (centres undefined)	i	i	i	i	35	i	i	i
Cc1cc(C)c(S(=O)(=O)c2cccc(Br)c2C)c(Cl)n1	i	i	i	i	i	nt	nt	nt
S=C(Nc1ccc2nc(-c3ccccn3)c(-c3ccccn3)nc2c1)N1CCCCC1	33.1	i	i	i	i	i	i	i
CCOC(=O)N1CCN(C(=O)c2ccc(C)c(S(=O)(=O)Nc3ccccc3)c2)CC1	i	i	i	i	34.5	i	i	i
Cc1c(NC(=O)c2cccc(NC(=O)Cc3ccc(F)cc3)c2)c(=O)n(-c2ccccc2)n1C	i	i	44	?	i	i	i	i
Cc1ccccc1SCC(=O)OCC(=O)N(C)c1c(N)n(Cc2ccccc2)c(=O)[nH]c1=O	i	i	i	i	i	nt	nt	nt
CC(C)CN(C(=O)CN(C)C(=O)c1ccco1)c1c(N)n(CC(C)C)c(=O)[nH]c1=O	i	i	i	i	i	nt	nt	nt
O=C(NCc1ccccc1)c1noc2c1CCCC2	i	i	i	i	35.2	i	i	i
O=C(CCNC(=O)c1ccccc1)NCCc1ccc(Cl)cc1	i	i	37.6	i	i	i	i	i
O=S(=O)(Nc1cc2nc3ccccc3nc2n1Cc1ccccc1)c1ccc(Cl)cc1	33	i	i	i	i	i	i	i
O=c1c2ccccc2nnn1-c1ccc(Br)cc1	i	i	i	i	41	i	i	i
CC(=O)C1C(c2ccc(F)cc2)c2c(noc2C)CC1(C)O (centres undefined)	i	i	i	i	37.0	i	i	i
Cc1ccc(S(=O)(=O)Nc2cccc(C(=O)NCCN3CCOCC3)c2)cc1F	i	i	i	i	i	nt	nt	nt
CC(C)C[C@H](NC(=O)OC(C)(C)C)C(=O)N[C@@H](CO)[C@H](O)[C@@H]1C[C@@H]1C(=O)N(C)C	i	i	i	i	i	nt	nt	nt
O=C(O)c1cccc(NC(=O)C23CC4CC(C2)CC(n2cnc(Cl)n2)(C4)C3)c1	i	i	i	i	i	nt	nt	nt
SMILES	BoNT A protease	MazEF act	Anthrax LF prot	Autofluor counter	BoNT F protease	BoNTA LC inh 1	BoNTF LC inh 1	LF protease CP1
Cc1ccc(S(=O)(=O)c2cc(C)cc(S(=O)(=O)Nc3ccc(C(=O)O)cc3)c2C)cc1	i	i	i	i	39.4	i	i	i
CC(C)c1cccc(-c2csc(C(C)(O)c3cccc(F)c3)n2)c1 (centres undefined)	i	nt	i	i	i	nt	nt	nt
CC(C)NC(=O)[C@H]1N2C(=O)c3ccccc3C2SC1(C)C (some centres undefined)	i	i	i	i	36	i	i	i
CCOC(=O)C1(C)CCCN(C(=O)c2c(F)cccc2F)C1 (centres undefined)	i	nt	i	i	i	nt	nt	nt
O=c1[nH]nc(-c2ccc[nH]2)[nH]1	i	i	i	i	i	nt	nt	nt
CC(C(=O)NCc1ccccc1Cl)N1C(=O)c2ccccc2C1=O (centres undefined)	i	i	i	i	i	nt	nt	nt
CCOC(=O)N1CCC(NC(=O)c2sc(-n3cccc3)nc2C)CC1	i	i	i	i	i	nt	nt	nt
CCOc1ccc(N(CC(=O)NC2CCCCC2)C(=O)CCCC(=O)Nc2ccccn2)cc1	i	i	i	i	i	nt	nt	nt
N#Cc1ccccc1NS(=O)(=O)c1cc2c3c(c1)CCC(=O)N3CCC2	i	i	i	?	?	nt	nt	nt
COc1ccc(-c2nnc(SCC(=O)NCCc3ccccc3)o2)cc1	i	i	i	i	i	nt	nt	nt
COc1ccccc1NCC(=O)N1CCN(S(=O)(=O)c2ccccc2)CC1	i	i	32.1	?	i	i	i	i
O=C(OCc1ccccc1)N1CCC2CC1c1cc(N3CCCCC3)ccc12 (centres undefined)	i	i	i	i	i	nt	nt	nt
O=C(CCC(=O)c1cccs1)NCc1cccc(C(F)(F)F)c1	nt	i	nt	nt	nt	nt	nt	nt
COc1ccc(CCCc2nnc(SCC(=O)Nc3nc(C)cs3)n2C)cc1	?	i	i	i	35	i	i	i
Cc1ccc(SCC(=O)n2nc(C)cc2C)cc1	i	i	i	i	i	nt	nt	nt
COc1ccc(S(=O)(=O)N(C)C)cc1NC(=O)CCNC(=O)c1ccco1	i	i	i	i	41.1	i	i	i
O=C(NCC(=O)N1CCCC1)c1ccc(Cl)cc1	i	i	31.3	i	i	i	i	i
CCOC(=O)N1CCN(C(=O)CN(Cc2ccc(Cl)cc2)S(C)(=O)=O)CC1	i	i	i	i	i	nt	nt	nt
CCC(=O)NCc1ccc2[nH]c(C)cc2c1	i	i	i	i	i	i	i	i
Cc1ccc(NC(=O)C2CC2c2ccccc2)c([N+](=O)[O-])c1 (centres undefined)	i	i	i	i	?	nt	nt	nt
CCN(CC)S(=O)(=O)c1ccc(C)c(C(=O)Oc2cccc(-c3cnc4ccccc4n3)c2)c1	i	i	i	i	34.9	i	i	i
COc1ccc(-c2oc(=O)n(C)c2-c2ccc(OC)cc2)cc1	i	i	i	i	90	i	i	i
COCCCNc1oc(-c2cccs2)nc1S(=O)(=O)c1ccc(C)cc1	i	i	i	i	39.0	i	i	i
CCN(C(=O)COc1nc(C)cc(C)c1C#N)c1ccccc1	i	i	37.5	i	i	i	i	i
Cc1cc(C)n(-c2nc3ccccc3nc2N2CCN(S(=O)(=O)c3ccc4ccccc4c3)CC2)n1	34.2	i	i	i	i	i	i	i
O=C(NC1CS(=O)(=O)CC1NCc1ccccc1)c1ccccc1 (centres undefined)	i	i	i	i	72.4	i	i	i
CC(=O)NCCC(=O)N1CCCC(N2CCN(c3cccc(Cl)c3)CC2)C1 (centres undefined)	i	i	i	i	41.7	i	i	i
CCOC(=O)N1CCC(NC(=O)C2CCN(S(=O)(=O)c3cnc[nH]3)CC2)CC1	i	i	i	i	i	nt	nt	nt
